PNC assembly inh: perinucleolar compartment assembly inhibition | PC3M PTB-GFP, PNC prevalence imaging, 16 h; active compounds read low | activity change (PNC), negative = inhibition, % at 10 µM | 140,000 tested, 3.1% active;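 active = readout at or below -70, meaning at least 70% loss of cells showing the perinucleolar compartment, a nuclear body marking cancer cells; inconclusive = readout between -30 and a set limit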;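 also: plate controls were DMSO wells for no effect and camptothecin positive control wells for full effect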
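Compounds are pinned in duplicate onto adhered PC3M cells stably expressing GFP-tagged PTB and incubated 16 h at 37 C. Cells are then fixed, nuclei stained with Hoechst, and PNC-positive cells counted.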
HPGD block: blocks human HPGD enzyme activity. purified HPGD, NADH fluorescence kinetic, PGE2 substrate. Potency, µM, inactives show at the top dose activity change, negative = inhibition, actives largely listed as inhibitors. 150,000 tested, 4.3% active; also: potency is read from the fitted curve at half-maximal effect
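20 nM HPGD preincubated 15 min at room temperature with compound in 50 mM Tris-HCl pH 8, 0.01% Tween 20. Started with 1 mM NAD+ and 30 uM prostaglandin E2; NADH fluorescence (360/450 nm) read 5 times over 30-s intervals, last minus first.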
ALDH1A1 inh: inhibitors of human aldehyde dehydrogenase 1A1. 220,000 tested, 7.3% active. P00352. Purified ALDH1A1, NADH fluorescence, propionaldehyde substrate. Potency, µM (titrated, usually from 75.3 µM), without a hit: top-dose activity, negative = inhibition, hits mostly inhibitors;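 also: potency is read from the fitted curve at half-maximal effect; plate controls were no enzyme wells and a reference inhibitor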
Target sequence (P00352 whole entry, looked up): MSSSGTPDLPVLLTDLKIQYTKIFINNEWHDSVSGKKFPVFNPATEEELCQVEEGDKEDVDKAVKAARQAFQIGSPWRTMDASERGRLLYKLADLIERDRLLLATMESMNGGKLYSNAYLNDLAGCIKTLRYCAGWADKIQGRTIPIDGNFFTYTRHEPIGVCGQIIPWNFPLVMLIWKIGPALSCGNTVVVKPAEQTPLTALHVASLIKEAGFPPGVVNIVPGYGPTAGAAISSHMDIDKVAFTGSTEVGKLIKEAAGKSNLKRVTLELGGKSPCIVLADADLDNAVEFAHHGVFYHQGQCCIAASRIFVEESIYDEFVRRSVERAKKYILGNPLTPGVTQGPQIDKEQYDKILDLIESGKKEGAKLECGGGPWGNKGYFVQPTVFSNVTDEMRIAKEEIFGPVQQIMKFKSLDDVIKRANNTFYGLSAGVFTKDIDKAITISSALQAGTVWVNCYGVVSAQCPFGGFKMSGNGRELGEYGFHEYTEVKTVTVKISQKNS
12-hLO inh: blocks human 12-lipoxygenase activity; purified 12-hLO, xylenol orange hydroperoxide absorbance; P18054; 150,000 tested, 0.12% active; Potency, µM (highest dose often 57.1 µM), without a hit: at the highest dose activity change, negative = inhibition, actives largely listed as inhibitors; AID 1452; active = well fitted inhibition curve with a large enough effect; inconclusive = small, poorly fitted or top-dose-only effect; also: potency is read from the fitted curve at half-maximal effect; nearly all actives have a fitted effect of over 55% in size
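Hydroperoxide output read as Fe(III)-xylenol orange absorbance, 573-to-405 nm ratio, after 30 min reaction with 40 uM arachidonic acid. Enzyme: 150 nM purified human 12hLO, 15 min compound preincubation; 25 mM Hepes pH 7.0, room temperature.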
LMNA splice mod: LMNA splicing modulation | HeLa LMNA splicing GFP/RFP minigene ratio, 48 h | Potency, µM (highest dose often 46.1 µM), inactives show at the highest dose ratio change, negative = inhibition, usual class: inhibitors | 200,000 tested, 0.01% active | AID 1487; active = well fitted inhibition curve with a large enough effect in the signal ratio, with a control signal flat, not every such curve was filed as active; inconclusive = small, poorly fitted or top-dose-only effect, or effect the other way, or a change in a side signal; the % refers to the signal ratio; also: potency is read from the fitted curve at half-maximal effect
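S3 HeLa cells stably expressing lamin A-EGFP splicing minigene plus DsRed2, 600 cells/well, 48 h compound exposure at 37C. Laser-scanning cytometry; analysed as GFP (500-530 nm)/RFP (575-640 nm) total intensity ratio; 0.5% DMSO vehicle.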
* hit, by the source's call; ? = inconclusive; . = not tested or not shown; [ ] = dose if it differs, or a comment. This is a sample that favours compounds with a hit; in the whole collection about 10% have one here. Unless noted, calls follow the shape of the dose curve; as a rule, active = well fitted inhibition curve with a large enough effect (not every such curve was filed as active); inconclusive = small, poorly fitted or top-dose-only effect, or another doubt; inactive = no such curve, though single readings can be large or run the other way. Unless noted, % is scaled to controls: 0 for no effect and ±100 for the full control effect.

SMILES	PNC assembly inh	HPGD block	ALDH1A1 inh	12-hLO inh	LMNA splice mod
COc1ccccc1C(=O)Nc1ccccc1N1CCN(S(C)(=O)=O)CC1	-91*	?	?	6%	2%
COc1ccc(NC(=O)N2CCC3(CC2)CCN(C(=O)c2cnccn2)CC3)cc1	.	-5%	-12%	-1%	.
COCCNC(=O)c1ccc(Cn2c(SCC(=O)NC(C)C)nc3ccccc3c2=O)cc1	.	.	.	.	-6%[46 µM]
N#CC1=C(N)OC(c2ccccc2)=C(C#N)C1c1ccc2c(c1)OCO2 (stereo not drawn)	1	14µM*	1µM*	-25%	-1%
Cc1cc(C)nc(SCc2nnc(SCC(=O)Nc3nc(-c4ccccc4)cs3)n2-c2ccccc2)n1	-5	-14%	-10%	4%	-15%
COc1ccc(C(C)=O)cc1CSc1nnc(C)s1	-3	18µM*	?	0%	?
Nc1nc2c(ncn2C2OC(COC(=O)c3ccccc3)C(OC(=O)c3ccccc3)C2OC(=O)c2ccccc2)c(=O)[nH]1 (stereo not drawn)	.	-4%	2%	-10%	?
COC(=O)c1ccc(C)c(NS(=O)(=O)c2ccc(C)c([N+](=O)[O-])c2)c1	13	-13%	?	-2%	8%
CCCN1C(=O)/C(=C\C=C2/Sc3ccccc3N2CCO)SC1=S	.	.	6%	.	4%[46 µM]
Cc1ccc2cc(C3CC(c4ccco4)=NN3S(=O)(=O)c3ccccc3)c(Cl)nc2c1 (stereo not drawn)	-25	-15%	?	0%	?
O=C(NCc1n[nH]c(=S)n1-c1ccccc1)c1ccc(S(=O)(=O)N2CCOCC2)cc1	?	-15%	18µM*	2%	6%
COc1ccc(-c2c(C#N)sc(C(N)=O)c2-c2ccc(OC)cc2)cc1	.	.	2µM*	.	.
O=C(N/N=C/c1sc(N2CCCCC2)nc1-c1cccs1)C1CC1	.	.	22µM*	.	-14%[46 µM]
N#CC(c1ccccc1)c1ccc2c(C(F)(F)F)cc(C(F)(F)F)nc2n1 (stereo not drawn)	7	-11%	22µM*	3%	-2%
Cc1onc(-c2c(Cl)cccc2Cl)c1C(=O)N[C@H]1C(=O)N2[C@H]1SC(C)(C)[C@H]2C(=O)O	.	10µM*	8%[20.9 µM]	-3%[25.6 µM]	?
CCOc1ccccc1NC(=O)Cn1cc(C(=O)c2ccc(Cl)cc2)c(=O)c2ccc(C)nc21	.	.	.	.	9%[46 µM]
COc1ccc(C(=O)N2CCC3(CC2)CCN(C(c2ccccc2)c2ccccc2)CC3)cc1	.	-4%	-4%	4%	.
Cc1cccc(C(=O)N[C@H](C(=O)Nc2ccc(S(=O)(=O)NC3=NCCCCC3)cc2)C(C)C)c1	.	.	20µM*	.	-19%[46 µM]
Cc1c(N2C(=O)/C(=C\c3ccc(N(C)C)cc3)N(C)C2=S)c(=O)n(-c2ccccc2)n1C	?	-7%	4.5µM*	-7%	-10%
COc1cc(NC(=O)Cn2c(=O)oc3cc(S(=O)(=O)N4CCCCCC4)ccc32)cc(OC)c1	.	.	.	.	-1%[46 µM]
COc1ccc(CNC(=O)c2sc3nc4n(c(=O)c3c2C)CCCCC4)cc1	.	.	.	.	-22%[46 µM]
O=C(CNCC1CCCO1)Nc1ccc(N2CCCCCC2)cc1 (stereo not drawn)	-28	-13%	16µM*	-8%	-6%
O=C(c1ccccc1)N1CCN(c2ncnc3c(-c4ccccc4)nsc23)CC1	.	.	?	.	-4%[46 µM]
CCn1ccc2cc(S(=O)(=O)N3CCC(C(=O)NCCc4ccccc4Cl)CC3)ccc21	.	.	.	.	-13%[46 µM]
Cc1ccc(S(=O)(=O)N(C)Cc2ccc(-c3nnco3)cc2)cc1	64	?	6%	0%	2%
SMILES	PNC assembly inh	HPGD block	ALDH1A1 inh	12-hLO inh	LMNA splice mod
Cc1ccc(S(=O)(=O)N2CCOCC2)cc1C(=O)Nc1cccc(S(=O)(=O)N2CCCC2)c1	.	.	?	.	-7%[46 µM]
COc1ccccc1-n1c(SCC(=O)Nc2ccc(F)cc2)nc2c(c1=O)SCC2	25	-16%	11µM*	-3%	-17%
O=C(NCCN1C(=O)S/C(=C/c2ccccc2)C1=O)C1CCCN1C(=O)c1cccs1 (stereo not drawn)	-23	.	-9%	-2%	-6%
CC(=O)[C@H]1CC[C@H]2[C@@H]3C=CC4=CC(=O)CC[C@@]4(C)[C@H]3CC[C@]12C	.	-7%	?	-1%[25.6 µM]	?
CCOC(=O)c1c(NC(=O)OC)sc(C(=O)N(CC)CC)c1C	1	28µM*	?	-6%	1%
COc1cc(NS(=O)(=O)c2ccc(OC)c(C)c2C)c(OC)cc1Cl	-108*	-17%	?	-10%	-6%
Cc1cc(-c2nc(C)c(C(=O)NNS(=O)(=O)c3ccccc3)s2)no1	.	.	15%	.	3%[46 µM]
C=CCN(CC=C)C(=S)NC(=O)c1ccc(OC)c(Br)c1	-86*	-15%	?	-15%	13%
O=C(NC1CCCCC1)c1ccc2c(c1)N(Cc1cccc(Cl)c1)C(=O)c1ccccc1S2(=O)=O	.	.	.	.	-6%[46 µM]
Cc1cccc(CSCCNC(=O)CCSc2ccccc2)c1	-24	28µM*	?	-6%	7%
O=C(NC(=S)Nc1cccc(Cl)c1N1CCCC1)c1ccc(-c2cccc([N+](=O)[O-])c2)o1	-3	-24%	28µM*	-2%	1%
CC(Cc1ccccc1)NC(=O)CSc1nc2nc3c(cc2c(=O)n1-c1ccccc1)COC(C)(C)C3 (stereo not drawn)	-22	-9%	1.6µM*	-1%	-2%
CCCn1cc(NC(=O)c2cc3n(n2)C(C(F)(F)F)CC(c2ccccc2)N3)cn1 (stereo not drawn)	-87*	-7%	12%	1%	5%
CCOC(=O)c1sc(NC(=O)CSc2nc3ccccc3s2)c(C(=O)OCC)c1C	58	-22%	-13%	-1%	-11%
COc1ccc(-c2nc3cnc(OC)nc3n(CCc3ccccc3)c2=O)cc1	.	.	?	.	0%
COc1ccccc1NC(=O)CSC1CC(=O)N(c2ccc3c(c2)OCO3)C1=O (stereo not drawn)	8	-19%	0.56µM*	-6%	11%
COC(=O)c1cccc(-n2nnnc2SCC(=O)Nc2cc(C)on2)c1	51	.	11µM*	-2%	2%
CCn1c(C)c(CS(=O)(=O)c2ccccc2)[nH]c1=O	.	.	22µM*	.	.
CCN(CC)CCNC(=O)c1ccc2c(=O)n(C3CCCC3)c(=S)[nH]c2c1	?	-16%	?	-23%	6%
O=C1CC(C(=O)Nc2ccc(Cl)cc2[N+](=O)[O-])C2(CCCCC2)O1 (stereo not drawn)	-84*	-4%	2%	0%	-14%
CC1CN(C(=O)N2CCC(C(=O)N3CCN(c4ccccc4)CC3)CC2)c2cc(Cl)ccc2O1 (stereo not drawn)	.	.	.	.	17%[46 µM]
Cc1onc(-c2c(Cl)cccc2Cl)c1C(=O)NCCc1ccc(S(N)(=O)=O)cc1	7	32µM*	3%	5%	12%
CCN(CC)S(=O)(=O)c1cccc(C(=O)Oc2cccc(NC(=O)c3cccs3)c2)c1	-108*	-15%	-9%	0%	-16%
c1cncc(-c2ccc3ncnc(NC4CCNCC4)c3c2)c1	.	.	-6%	.	2%
NNC(=O)c1ccccc1-n1cccc1	.	.	?	.	-13%[46 µM]
Cc1nnc(N/N=C/c2cc([N+](=O)[O-])c(N3CCC(C)CC3)cc2N2CCC(C)CC2)n1N	-30	25µM*	7.1µM*	-19%	?
Cc1ccc(C2CC2c2n[nH]c(=S)n2-c2cccc(Cl)c2)cc1 (stereo not drawn)	?	?	-2%	?	6%
[O-]/[N+](=C\c1ccc(OC(F)F)cc1)c1ccccc1	44	-24%	7.9µM*	-2%	-4%
Cc1ccc(C(=O)c2c(C)oc3c2C(=O)C(=O)c2ccccc2-3)cc1	?	20µM*	20µM*	?	?

Screening results (PubChem)
